Molecules are shown by their SMILES. Where “and” joins values, the source holds several entries; their conditions need not be identical. Identical values can stand only once. Records with an inconclusive call do not appear. Calls of active or inactive are those of the source. Unless noted, calls follow the shape of the dose curve; as a rule, active = well fitted curve in the direction sought with a large enough effect; inconclusive = small, poorly fitted or top-dose-only effect, or another doubt; inactive = no such curve, though single readings can be large; an effect the other way counts as inactive or inconclusive.

This passage reports Potency results from PubChem BioAssay (NCATS).

Assay [1] addresses Cytochrome P450 2C9 (Homo sapiens) (UniProt P11712). The assay can be described thus: Cytochrome P450 family 2 subfamily C member 9 (CYP2C9) small molecule antagonists: luciferase biochemical (cell-free) qHTS assay (AID 1645842; active = well fitted curve in the direction sought with a large enough effect in the repeat runs; an effect the other way counts as inactive or inconclusive; also: nearly all actives have a fitted effect of over 55% in size). The conditions noted are these: P450-Glo CYP2C9 enzyme assay, luciferin luminescence; series mostly up to 57.4 µM. In short, it runs like this:
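P450-Glo CYP2C9 system: proluciferin substrate with enzyme in mix containing 0.4% BSA, 10 min at room temperature, then NADPH regeneration solution added and incubated 1 h at 37C. Detection reagent stopped reaction; luminescence read after 20 min as RLU.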
On the technique in general: In qHTS, concentration-response curves come from the screen itself.

The nature of assay [2]: Primary qHTS for inhibitors of nuclear receptor binding SET domain protein 2 (NSD2) in an isogenic RCH-ACV NSD2 p.E1099K mutant (9B) (AID 1645876). Also: nearly all actives have a fitted effect of over 70% in size. The settings on record: RCH-ACV NSD2 E1099K (9B) viability, CellTiter-Glo, 72 h; series mostly up to 44.9 µM.
Assay [3] can be described thus: Primary qHTS for inhibitors of nuclear receptor binding SET domain protein 2 (NSD2) in an RCH-ACV wild type WT cells (2C) (AID 1645877). Also: nearly all actives have a fitted effect of over 70% in size. The settings on record: RCH-ACV (leukaemia line) NSD2 WT (2C) viability, CellTiter-Glo, 72 h; series mostly up to 44.9 µM.
Potency is read from the fitted curve at half-maximal effect.

Cytochrome P450 2C9 (Homo sapiens), sequence (P11712 whole entry, looked up): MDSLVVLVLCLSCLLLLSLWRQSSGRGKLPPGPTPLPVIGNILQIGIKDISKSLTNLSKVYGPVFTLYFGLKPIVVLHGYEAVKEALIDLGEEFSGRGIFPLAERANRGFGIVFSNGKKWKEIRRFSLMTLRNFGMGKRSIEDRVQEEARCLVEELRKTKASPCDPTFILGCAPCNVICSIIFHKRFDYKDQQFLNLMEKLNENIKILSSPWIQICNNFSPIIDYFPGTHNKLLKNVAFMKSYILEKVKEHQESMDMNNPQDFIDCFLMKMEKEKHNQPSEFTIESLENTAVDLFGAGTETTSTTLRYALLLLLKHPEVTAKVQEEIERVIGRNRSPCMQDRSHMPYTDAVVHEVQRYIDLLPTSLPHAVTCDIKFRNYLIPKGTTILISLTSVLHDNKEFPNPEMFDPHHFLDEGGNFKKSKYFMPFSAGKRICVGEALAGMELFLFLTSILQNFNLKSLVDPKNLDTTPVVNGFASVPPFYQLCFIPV

In the case of `CCn1c(=O)c(-c2ccc(-c3cncs3)cc2Cl)cc2cnc(Nc3ccc(N4CCN(C)CC4)cc3)nc21`, the Potency was 6.01 µM (active) in assay [1], 2.31 µM (active) in assay [2] and 2.59 µM (active) in assay [3].
On to `CNC(C)C(=O)NC(C(=O)N1CCCC1C(=O)Nc1snnc1-c1ccccc1)C1CCCCC1` (stereo not given), for which the Potency entry in assay [1], in assay [2] and in assay [3] was “inactive” in each case.
Turning to `CCn1c(=O)c(-c2ccc(Cl)cc2Cl)cc2cnc(Nc3ccc(N4CCNCC4)c(F)c3)nc21`, the Potency result in assay [1] was “inactive”. In addition, the Potency was 290 nM (active) and 662 nM (active) in assay [2]; 728 nM (active) and 742 nM (active) in assay [3].
Take `Cc1ccc(S(=O)(=O)NCc2ccc(C(=O)NCCN(Cc3ccccc3)C(C)C)cc2)cc1`: the results for the Potency in assay [1], in assay [2] and in assay [3] were 9.52 µM (active), 16.3 µM (active) and 23 µM (active), respectively.
As to `CCCC(CCC)C(=O)Nc1ccn([C@@H]2O[C@H](CO)[C@@H](O)C2(F)F)c(=O)n1`, the Potency is 8.49 µM (active) in assay [1], 1.48 µM (active) in assay [2] and 0.934 µM (active) in assay [3].
With `C=CC(=O)Nc1cc(-n2c(=O)ccc3cnc4ccc(-c5ccc(NS(C)(=O)=O)cc5)cc4c32)ccc1C`, the Potency in assay [1] was 1.51 µM (active); in assay [2], 3.26 µM (active); in assay [3], 3.66 µM (active).
The matching figures for `O=C(COc1ccc2ccccc2c1Br)Nc1cccnc1`: 8.49 µM (active), “inactive” and “inactive”.
Consider `COc1ccccc1OCCNCC(O)CCOc1cccc2[nH]c3ccccc3c12` (stereo not given), for which the values for the Potency in assay [1], in assay [2] and in assay [3] were 0.301 µM (active), 18.3 µM (active) and 14.5 µM (active), respectively.
Turning to `CC(C)c1ccccc1OC(=O)NCCc1ccc2ccccc2c1`, in assay [1], the Potency was 0.952 µM (active). Besides, the Potency entry in assay [2] and in assay [3] was “inactive” each time.
In the case of `COc1cc(N2CCC(N)CC2)ccc1Nc1ncc(Cl)c(-c2c[nH]c3ccccc23)n1`, the Potency is 3.01 µM (active) in assay [1]; 1.45 µM (active) and 1.66 µM (active) in assay [2]; 1.63 µM (active) and 2.35 µM (active) in assay [3].
